Laboratory results reported in PubChem BioAssay AID1159580 (chemical genetic matrix, 2015).
The campaign covered roughly 5,500 compounds. About 2,000 (36%) were called active. About 18% were inconclusive and are not listed. Cut-off read from the data, not from the text of the source: active = normalized growth mostly below about 0.91 (no sharp cut-off); inconclusive = no clear call, values can overlap the other calls; inactive = mostly above about 0.92. Some of the results follow.

Assay: chemical genetic growth profiling, strain panel (AID 1159580);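 note: tested at 20 µM; growth read once vehicle control cultures reached saturation at 30 °C; 1 = growth at the plate median or of vehicle wells; lower values mean less growth of the strain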
Details: growth OD

Measured: normalized growth

CC(=O)OCC(=O)[C@@]1(O)CCC2C3CCC4=CC(=O)CC[C@]4(C)[C@@]3(F)[C@@H](O)C[C@@]21C (stereo partly specified)
inactive: S. cerevisiae deletion strains, locus YJR066W, strain TOR1, active compounds read low 0.939 | S. cerevisiae deletion strains, locus YKL009W, strain mrt4, active compounds read low 0.973 | S. cerevisiae deletion strains, locus YKL068W, active compounds read low 1.01 | S. cerevisiae deletion strains, locus YKL085W, strain MDH1 (second series), active compounds read low 1.01 | S. cerevisiae deletion strains, locus YKL085W, strain MDH1, active compounds read low 1.01 | S. cerevisiae deletion strains, locus YKL160W, strain elf1, active compounds read low 1.03 | S. cerevisiae deletion strains, locus YKL190W, strain CNB1, active compounds read low 1 | S. cerevisiae deletion strains, locus YKR001C, strain vps1, active compounds read low 0.987 | S. cerevisiae deletion strains, locus YKR026C, strain gcn3, active compounds read low 1.02 | S. cerevisiae deletion strains, locus YKR091W, strain srl3, active compounds read low 1 | S. cerevisiae deletion strains, locus YLL001W, strain dnm1, active compounds read low 1.03 | S. cerevisiae deletion strains, locus YLL026W, active compounds read low 1.01 | S. cerevisiae deletion strains, locus YLL041C, strain sdh2, active compounds read low 1.01 | S. cerevisiae deletion strains, locus YLR027C, strain aat2, active compounds read low 1.02 | S. cerevisiae deletion strains, locus YLR039C, strain RIC1, active compounds read low 1.04 | S. cerevisiae deletion strains, locus YLR058C, strain SHM2, active compounds read low 1.01 | S. cerevisiae deletion strains, locus YLR102C, strain apc9, active compounds read low 1.01 | S. cerevisiae deletion strains, locus YLR113W, strain HOG1, active compounds read low 0.992 | S. cerevisiae deletion strains, locus YLR221C, strain rsa3, active compounds read low 1.02 | S. cerevisiae deletion strains, locus YLR258W, strain gsy2, active compounds read low 1.01 | S. cerevisiae deletion strains, locus YLR262C, strain YPT6 (second series), active compounds read low 1.03 | S. cerevisiae deletion strains, locus YLR262C, strain YPT6, active compounds read low 1.01 | S. cerevisiae deletion strains, locus YLR268W, strain sec22, active compounds read low 0.985 | S. cerevisiae deletion strains, locus YLR320W, strain mms22, active compounds read low 1.05 | S. cerevisiae deletion strains, locus YLR330W, strain CHS5, active compounds read low 1.01 | S. cerevisiae deletion strains, locus YLR342W, strain FKS1 (second series), active compounds read low 1.02 | S. cerevisiae deletion strains, locus YLR342W, strain FKS1, active compounds read low 1.01 | S. cerevisiae deletion strains, locus YLR357W, strain rsc2, active compounds read low 1.01 | S. cerevisiae deletion strains, locus YLR370C, strain arc18, active compounds read low 1.02 | S. cerevisiae deletion strains, locus YLR371W, strain rom2, active compounds read low 1 | S. cerevisiae deletion strains, locus YLR384C, strain iki3, active compounds read low 1.02 | S. cerevisiae deletion strains, locus YLR418C, strain cdc73, active compounds read low 1.01 | S. cerevisiae deletion strains, locus YML016C, strain PPZ1, active compounds read low 1 | S. cerevisiae deletion strains, locus YML032C, strain rad52, active compounds read low 0.992 | S. cerevisiae deletion strains, locus YML120C, strain ndi1, active compounds read low 1.03 | S. cerevisiae deletion strains, locus YML124C, strain tub3, active compounds read low 1.01 | S. cerevisiae deletion strains, locus YMR058W, strain fet3, active compounds read low 1.02 | S. cerevisiae deletion strains, locus YMR078C, strain ctf18, active compounds read low 1.01 | S. cerevisiae deletion strains, locus YMR125W, strain sto1, active compounds read low 1.01 | S. cerevisiae deletion strains, locus YMR129W, active compounds read low 1.01 | S. cerevisiae deletion strains, locus YMR205C, strain PFK2, active compounds read low 1.02 | S. cerevisiae deletion strains, locus YMR223W, strain ubp8, active compounds read low 1.03 | S. cerevisiae deletion strains, locus YMR231W, strain pep5, active compounds read low 1.01 | S. cerevisiae deletion strains, locus YMR307W, strain GAS1, active compounds read low 1.01 | S. cerevisiae deletion strains, locus YNL067W, strain RPL9B, active compounds read low 0.998 | S. cerevisiae deletion strains, locus YNL071W, strain lat1, active compounds read low 1.02 | S. cerevisiae deletion strains, locus YNL128W, strain TEP1, active compounds read low 1.02 | S. cerevisiae deletion strains, locus YNL153C, strain GIM3, active compounds read low 1.01 | S. cerevisiae deletion strains, locus YNL183C, strain NPR1, active compounds read low 0.957 | S. cerevisiae deletion strains, locus YNL209W, strain ssb2, active compounds read low 1.01 | S. cerevisiae deletion strains, locus YNL233W, strain BNI4, active compounds read low 1 | S. cerevisiae deletion strains, locus YNL248C, strain rpa49, active compounds read low 1.02 | S. cerevisiae deletion strains, locus YNL271C, strain bni1, active compounds read low 1.01 | S. cerevisiae deletion strains, locus YNL298W, strain CLA4, active compounds read low 0.986 | S. cerevisiae deletion strains, locus YNL307C, strain MCK1, active compounds read low 1.02 | S. cerevisiae deletion strains, locus YNL322C, strain KRE1 (second series), active compounds read low 1.02 | S. cerevisiae deletion strains, locus YNR049C, strain mso1, active compounds read low 1.01 | S. cerevisiae deletion strains, locus YNR052C, strain pop2, active compounds read low 1 | S. cerevisiae deletion strains, locus YOL012C, strain htz1 0.967 | S. cerevisiae deletion strains, locus YOL147C, strain pex11, active compounds read low 1 | S. cerevisiae deletion strains, locus YOR001W, strain rrp6, active compounds read low 1 | S. cerevisiae deletion strains, locus YOR061W, strain CKA2, active compounds read low 1.01 | S. cerevisiae deletion strains, locus YOR069W, strain VPS5, active compounds read low 1.01 | S. cerevisiae deletion strains, locus YOR070C, strain gyp1, active compounds read low 1.03 | S. cerevisiae deletion strains, locus YOR080W, strain dia2, active compounds read low 1.01 | S. cerevisiae deletion strains, locus YOR083W, strain WHI5, active compounds read low 1.03 | S. cerevisiae deletion strains, locus YOR106W, strain vam3, active compounds read low 1.03 | S. cerevisiae deletion strains, locus YOR136W, strain idh2, active compounds read low 0.989 | S. cerevisiae deletion strains, locus YOR144C, strain elg1, active compounds read low 1 | S. cerevisiae deletion strains, locus YOR184W, strain ser1, active compounds read low 0.997 | S. cerevisiae deletion strains, locus YOR231W, strain MKK1, active compounds read low 1 | S. cerevisiae deletion strains, locus YOR265W, strain rbl2, active compounds read low 1.02 | S. cerevisiae deletion strains, locus YOR270C, strain vph1, active compounds read low 1.03 | S. cerevisiae deletion strains, locus YOR290C, strain snf2, active compounds read low 0.997 | S. cerevisiae deletion strains, locus YOR316C, strain cot1, active compounds read low 1.01 | S. cerevisiae deletion strains, locus YPL051W, strain arl3, active compounds read low 1.04 | S. cerevisiae deletion strains, locus YPL078C, strain atp4, active compounds read low 1.02 | S. cerevisiae deletion strains, locus YPL106C, strain sse1, active compounds read low 1.02 | S. cerevisiae deletion strains, locus YPL240C, strain hsp82, active compounds read low 0.994 | S. cerevisiae deletion strains, locus YPL256C, strain CLN2, active compounds read low 1 | S. cerevisiae deletion strains, locus YPR119W, strain clb2, active compounds read low 0.997 | S. cerevisiae deletion strains, locus YPR141C, strain kar3, active compounds read low 1 | S. cerevisiae deletion strains, locus YPR163C, strain tif3, active compounds read low 1 | S. cerevisiae deletion strains, locus YPR167C, strain met16, active compounds read low 0.999 | S. cerevisiae deletion strains, strain wtn01, active compounds read low 0.995 | S. cerevisiae strains, strain wild type, active compounds read low 1.01
